The list is not random: actives were taken first. Their share in the collection is about 18%.
Gal4-VP16 FLuc – VP16 counterscreen qHTS for inhibitors of ROR gamma transcriptional activity; 310,000 compounds, 3.5% hits; Potency, µM (highest dose often 53.6 µM), actives largely listed as inhibitors; Drosophila S2 Gal4-VP16 UAS-luciferase, luminescence, 20 h;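 also: Gal4-VP16 expression switched on by copper sulfate through the metallothionein promoter; nearly all actives have a fitted effect of over 50% in size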
LDHA inh – qHTS assay for inhibitors of human lactate dehydrogenase; L-lactate dehydrogenase A chain (Homo sapiens), P00338; purified LDHA, NADH/diaphorase-resazurin fluorescence; active compounds read low; activity change, % (values are at about 110 or 230 µM); 480,000 compounds, 0.15% hits; AID 1347041, 2019; in the data active = activity change below about -30%; inconclusive = mostly about -25% to -30%
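Enzyme activity of human lactate dehydrogenase 5 (2 nM; 0.06 mM NADH, 0.2 mM pyruvate, 5 min, RT) is measured via a resazurin/diaphorase fluorescence readout of residual NADH.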
DT40 TDP1 CPT – qHTS for Inhibitors of human tyrosyl-DNA phosphodiesterase 1 (TDP1): qHTS in cells in presence of CPT; chicken DT40 Tdp1-/-;hTDP1 cells + 20 nM CPT, ATP luminescence, 48 h; Potency, µM (highest dose often 46.2 µM), hits mostly inhibitors; 420,000 compounds, 12% hits; AID 686979, 2013; also: nearly all actives have a fitted effect of over 55% in size
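Cell growth measured by CellTiter-Glo luminescence after a minimum 48 h, 37 C compound exposure with 20 nM CPT in Tdp1-knockout DT40 cells stably expressing hTDP1, seeded 400/well; qHTS titration format.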
TDP1 cell noCPT – qHTS for Inhibitors of human tyrosyl-DNA phosphodiesterase 1 (TDP1): qHTS in cells in absence of CPT. DT40 Tdp1-/- hTDP1 cells, no CPT, ATP luminescence, 48 h. Potency, µM (titrated, usually from 46.2 µM), actives largely listed as inhibitors. 420,000 compounds, 15% hits. AID 686978, 2013; also: nearly all actives have a fitted effect of over 55% in size
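Compound effects on proliferation are scored in DT40 Tdp1-/-;hTDP1 cells in the absence of CPT. ATP levels (CellTiter-Glo luminescence) are recorded after a ≥48 hr, 37 °C incubation.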
RORgamma inh – qHTS for inhibitors of ROR gamma transcriptional activity; Nuclear receptor ROR-gamma (Mus musculus), P51450; Drosophila S2 Gal4-RORgamma UAS-luciferase reporter, 20 h; 310,000 compounds, 5.4% hits; Potency, µM (top dose mostly 53.6 µM), hits mostly inhibitors; also: nearly all actives have a fitted effect of over 60% in size
Target sequence (P51450 whole entry, looked up, the tested form may be a part): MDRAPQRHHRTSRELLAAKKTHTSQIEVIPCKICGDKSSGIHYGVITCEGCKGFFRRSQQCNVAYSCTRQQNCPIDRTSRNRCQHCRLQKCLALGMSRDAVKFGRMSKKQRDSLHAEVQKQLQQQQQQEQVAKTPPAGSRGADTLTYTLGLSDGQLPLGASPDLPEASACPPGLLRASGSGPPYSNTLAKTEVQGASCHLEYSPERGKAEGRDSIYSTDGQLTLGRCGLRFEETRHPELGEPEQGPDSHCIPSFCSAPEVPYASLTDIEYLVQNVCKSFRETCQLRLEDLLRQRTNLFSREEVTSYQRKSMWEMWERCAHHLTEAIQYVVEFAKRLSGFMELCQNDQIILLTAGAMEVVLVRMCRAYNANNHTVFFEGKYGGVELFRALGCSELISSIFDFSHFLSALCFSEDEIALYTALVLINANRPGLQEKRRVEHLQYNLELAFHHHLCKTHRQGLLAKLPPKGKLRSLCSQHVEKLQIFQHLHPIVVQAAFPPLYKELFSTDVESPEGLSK
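Luciferase reporter read in Schneider cells carrying Gal4-RORγ (mouse) and UAS-Photinus luciferase; cells given compound 1 h before 700 uM copper sulfate induction, then incubated 20 h at ambient temperature.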
IL-1B inflam inh – qHTS for Inhibitors of Inflammasome Signaling: IL-1-beta AlphaLISA Primary Screen; THP-1 LPS/ATP IL-1B secretion, AlphaLISA, 16 h; active compounds read low; activity change, % at 57.5 µM; 360,000 compounds, 4.7% hits; AID 743279, 2014; in the data active = activity change below about -50%; inconclusive = mostly about -30% to -49%
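Secreted IL-1B measured by AlphaLISA bead assay after 16 h compound exposure of THP-1 cells; compounds (final up to 57.5 uM) added 1 h before LPS (250 ng/mL) and ATP (1.25 mM) stimulation; lower signal means less secretion.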
Hits are given with their value; - = inactive; ? = inconclusive; . = no result given; ! = a repeat was not active. Unless noted, calls follow the shape of the dose curve; as a rule, active = well fitted curve in the direction sought with a large enough effect; inconclusive = small, poorly fitted or top-dose-only effect, or another doubt; inactive = no such curve, though single readings can be large; an effect the other way counts as inactive or inconclusive.

SMILES	Gal4-VP16 FLuc	LDHA inh	DT40 TDP1 CPT	TDP1 cell noCPT	RORgamma inh	IL-1B inflam inh
CCOc1cccc(-c2nnc3n2N=C(c2ccc4c(c2)OCO4)CS3)c1	.	-	.	.	.	.
CC(C)[C@H]1COCCS(=O)(=O)N1Cc1ccccc1	.	-	?	10µM!	.	-
CC(C)c1noc(C(C)Nc2ccc3oc(C(C)(C)C)nc3c2)n1 (configuration not stated)	.	-	.	.	.	.
CCN(CC)CCSc1nnc2c3cc(F)ccc3n(C)c2n1	.	-	-	?	.	.
COc1cc(/C=C(\C#N)c2nc3ccccc3[nH]2)ccc1OCc1ccc(C)cc1	.	-	.	.	.	.
CN(Cc1cccs1)C(=O)c1cccc(S(=O)(=O)N(C)C)c1	.	-	.	.	.	.
COCCNC(=O)c1ccccc1NC(=O)Nc1ccccc1	-	-	-	-	-	-50
Cc1cccc(N2CCN(C(=O)NC3CCCCC3)CC2)c1C	-	-	?	-	?	-56
N=C1/C(=C/c2ccco2)C(=O)N=C2SC(CC(=O)N3CCCC3)=NN12	-	-	-	-	-	-
COc1ccccc1C(=O)NC(=S)Nc1ccc(N2CCN(C(=O)c3ccco3)CC2)cc1	10µM	-	?	15µM	-	?
CCOC(=O)c1cc2c(=O)n3cccc(C)c3nc2n(CCCOC)c1=NC(=O)c1cccnc1	-	-	-	23µM	-	?
COc1ccc(N2C(=O)c3ccccc3NC2c2ccc(OC)c(COc3ccc(NC(C)=O)cc3)c2)cc1 (configuration not stated)	.	-	?	?	.	.
Cc1ccc2c(c1)/C(=C/c1ccccc1C)C(=O)N2	-	-	-	?	-	-100
CCOC(=O)N1CCC(N(CCCOC)C(=O)Nc2ccc(CC)cc2)CC1	-	-	18.4µM	13µM	?	-
COC(=O)c1c(NC(=O)NCc2cccnc2)sc2c1CC(C)(C)OC2	.	-	.	.	.	.
COc1cccc(OC)c1OC(=O)c1ccc(C#N)cc1	.	-	.	.	.	.
CC1=NN(C(=O)COc2cc(C)ccc2C(C)C)C(O)(c2ccccc2)C1 (configuration not stated)	18µM	-	5.8µM	26µM	11µM	-
CC(NC(=O)c1ccc2c(=O)n3c(nc2c1)CCCCC3)c1ccccc1 (configuration not stated)	.	-	-	-	.	-
Fc1ccccc1NC(=S)NC1CC1	.	-	.	.	.	.
COc1ccc(/C=C(\NC(=O)c2ccccc2)C(=O)N/N=C/c2sccc2C)cc1	22.4µM	-	-	-	11.2µM	-
Cc1ccc2nc(N(CCCN(C)C)C(=O)CCc3ccccc3)sc2c1	-	-	?	?	?	.
CC(=O)c1cccc(NC(=O)C(C)N(C)Cc2ccccc2N2CCCCC2)c1 (configuration not stated)	.	-	.	.	.	.
CCCCC(CC)C(=O)Nc1cccc2ccccc12 (configuration not stated)	.	-	.	.	.	.
Cc1ccccc1OCC(O)Cn1c(Br)nc2c1c(=O)[nH]c(=O)n2C (configuration not stated)	-	-	13µM	?	-	-
CCCc1cc(=O)[nH]c(Nc2ccc(O)cc2)n1	-	-	-	?	-	-
SMILES	Gal4-VP16 FLuc	LDHA inh	DT40 TDP1 CPT	TDP1 cell noCPT	RORgamma inh	IL-1B inflam inh
CC(C)n1ncc2c(C(=O)N3CCN(S(=O)(=O)c4cccc(F)c4)CC3)cc(C3CC3)nc21	.	-	-	-	.	-
CCOC(=O)N1CCN(C(=O)c2cc3c(-c4cccc(OC)c4)nn(C)c3s2)CC1	-	-	?	23µM	?	-67
COc1ccc(CNC(=O)C/C(C)=N/NC(=O)COc2ccc(C)cc2Br)cc1	-	-	2.31µM	3.66µM	-	-
O=C(CNS(=O)(=O)c1ccc(Br)cc1)N1CCN(c2ccc(F)cc2)CC1	-	-	?	18µM	-	-
NC(=O)C(Sc1cc(Cl)ccc1Cl)c1ccccc1 (configuration not stated)	.	-	.	.	.	.
CCCn1nc(C)cc1CN(C)c1ccc(NC(=O)c2ccccc2C)cc1C(=O)O	.	-	.	.	.	.
Cc1noc(CSc2ccccc2C(=O)N2CCCc3ccccc32)n1	.	-	.	.	.	.
Cc1cccc(-n2ccnc2SCC(=O)Nc2nc3ccccc3s2)c1	.	-	?	23µM	.	.
CCCCC(=O)Nc1ccc(C(=O)NNC(=O)c2ccc(C)c(Br)c2)cc1	-	-47	-	-	-	-
COc1ccc(-c2cc(C(=O)Nc3ccccc3N3CCOCC3)c3ccccc3n2)cc1OC	-	-	7.3µM	4.6µM	-	-52
Cc1ccc(NC(=O)C(=O)NCCN2CCN(C(=O)c3ccc(Br)cc3)CC2)cc1	.	-	.	.	.	.
CCCCn1cnc2c1c(=O)n(CC(O)c1ccccc1)c(=O)n2CC(C)C (configuration not stated)	.	-	.	.	.	.
CCn1c(=O)[nH]c(=O)c2cc(C(=O)Nc3ccc(C)c4ncccc34)cnc21	.	-	.	.	.	.
C[C@]12c3[nH]c4cc(-c5ccco5)ccc4c3CCN1C(=O)[C@@H](CC(=O)NCc1cccc(C(F)(F)F)c1)C[C@@H]2C(=O)N1CCOCC1	.	-	?	?	.	-52.8
CCCCNC(=S)NNC(=O)CCn1cc(C)cn1	6.3µM	-	-	-	1.6µM	-
COc1ccccc1CNC(=O)CC(C)n1ccc(C)n1 (configuration not stated)	.	-	.	.	.	.
O=C(Nc1ccc(Br)cc1Cl)c1cc(-c2ccco2)on1	.	-	.	.	.	.
O=C(COc1ccccc1[N+](=O)[O-])N1CCC(c2nc3ccccc3o2)CC1	.	-	?	18µM	.	.
O=C(CN1CCN(c2ccccc2F)CC1)c1ccc(O)c(O)c1	-	-	23µM	10µM	-	-
Cc1cc(Cl)c(OCCCNCc2ccccc2)c(Br)c1	-	-	?	18.4µM	-	?
Cc1ccc(NC(=O)Cn2c(-c3nonc3N)nc3ccccc32)c(Br)c1	.	-	-	?	.	.
Cc1ccc(NC(=O)c2c(Nc3ccccc3C)sc(C(=O)c3ccccc3)c2N)cc1	.	-	?	5.8µM	.	.
Cc1ccccc1NC(=O)c1cc(-c2ccco2)nc2ccccc12	.	-	-	?	.	.
CC12CCC(c3c(C(=O)Nc4nccs4)nn(-c4ccccc4)c31)C2(C)C (configuration not stated)	-	-	16µM	18µM	?	-
Cc1cccc(NCc2n[nH]c(=S)n2-c2ccccc2)c1	-	-	-	-	10µM	-
COc1ccc(C(=O)N2CCCCC2c2cc(C(=O)Nc3cccc(C#N)c3)no2)cc1 (configuration not stated)	.	-	23µM	?	.	-
